Legend:
[1] = molecular target: T1, TGF-beta receptor type-1 (Homo sapiens) (UniProt P36897); conditions: at 1 µM
T1 sequence (whole entry): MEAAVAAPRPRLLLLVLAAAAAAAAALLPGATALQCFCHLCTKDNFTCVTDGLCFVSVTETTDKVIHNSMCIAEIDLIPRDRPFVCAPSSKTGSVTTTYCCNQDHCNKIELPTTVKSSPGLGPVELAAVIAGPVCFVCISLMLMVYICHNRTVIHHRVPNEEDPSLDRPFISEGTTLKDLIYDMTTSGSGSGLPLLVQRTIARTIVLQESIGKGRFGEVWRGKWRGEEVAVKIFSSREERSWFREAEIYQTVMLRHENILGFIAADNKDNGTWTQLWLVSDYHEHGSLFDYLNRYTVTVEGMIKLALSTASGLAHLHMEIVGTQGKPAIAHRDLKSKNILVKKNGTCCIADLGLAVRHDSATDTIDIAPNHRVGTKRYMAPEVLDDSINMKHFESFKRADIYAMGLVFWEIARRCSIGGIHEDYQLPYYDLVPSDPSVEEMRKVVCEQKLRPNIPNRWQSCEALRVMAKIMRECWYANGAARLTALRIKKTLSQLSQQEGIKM

[2] = molecular target: T1, TGF-beta receptor type-1 (Homo sapiens); conditions: at 10 µM
[3] = molecular target: Insulin-like growth factor 1 receptor (Homo sapiens) (UniProt P08069); conditions: at 1 µM
Sequence of Insulin-like growth factor 1 receptor (Homo sapiens) (P08069 31-736 limits assumed): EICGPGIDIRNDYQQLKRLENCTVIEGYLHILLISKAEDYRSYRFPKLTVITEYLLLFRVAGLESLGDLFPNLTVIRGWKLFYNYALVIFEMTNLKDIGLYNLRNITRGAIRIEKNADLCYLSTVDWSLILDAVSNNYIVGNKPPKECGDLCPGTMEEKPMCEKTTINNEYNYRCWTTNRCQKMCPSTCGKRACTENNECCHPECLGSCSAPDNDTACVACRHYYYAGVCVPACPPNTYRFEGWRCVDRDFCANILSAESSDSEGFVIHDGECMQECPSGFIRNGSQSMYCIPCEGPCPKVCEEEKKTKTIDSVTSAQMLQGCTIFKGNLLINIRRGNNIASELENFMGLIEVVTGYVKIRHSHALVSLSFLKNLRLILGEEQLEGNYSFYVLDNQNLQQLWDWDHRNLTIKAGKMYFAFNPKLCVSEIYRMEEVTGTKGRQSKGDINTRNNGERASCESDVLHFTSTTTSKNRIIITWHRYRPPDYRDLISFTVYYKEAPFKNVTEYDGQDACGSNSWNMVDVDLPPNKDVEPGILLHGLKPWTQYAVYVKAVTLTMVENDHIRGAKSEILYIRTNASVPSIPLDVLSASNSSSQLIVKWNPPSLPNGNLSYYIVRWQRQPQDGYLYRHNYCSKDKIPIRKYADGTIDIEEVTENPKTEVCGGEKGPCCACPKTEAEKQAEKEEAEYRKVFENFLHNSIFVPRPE
Sequence of Insulin-like growth factor 1 receptor (Homo sapiens) (P08069 741-1367 limits assumed): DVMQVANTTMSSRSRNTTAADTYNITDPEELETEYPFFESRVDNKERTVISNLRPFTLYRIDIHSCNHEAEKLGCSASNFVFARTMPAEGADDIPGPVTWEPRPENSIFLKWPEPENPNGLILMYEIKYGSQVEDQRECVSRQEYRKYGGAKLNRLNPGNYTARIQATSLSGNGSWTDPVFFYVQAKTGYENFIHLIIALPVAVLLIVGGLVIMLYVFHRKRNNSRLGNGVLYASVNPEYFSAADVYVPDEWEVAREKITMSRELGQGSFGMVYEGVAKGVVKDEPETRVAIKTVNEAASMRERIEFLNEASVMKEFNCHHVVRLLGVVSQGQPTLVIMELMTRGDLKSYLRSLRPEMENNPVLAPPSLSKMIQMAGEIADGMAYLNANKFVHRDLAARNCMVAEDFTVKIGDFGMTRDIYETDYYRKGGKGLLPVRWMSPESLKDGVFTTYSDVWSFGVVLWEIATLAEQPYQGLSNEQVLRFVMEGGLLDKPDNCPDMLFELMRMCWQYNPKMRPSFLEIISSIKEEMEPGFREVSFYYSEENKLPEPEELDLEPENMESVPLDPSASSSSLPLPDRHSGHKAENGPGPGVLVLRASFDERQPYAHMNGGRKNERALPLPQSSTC

[4] = molecular target: Insulin-like growth factor 1 receptor (Homo sapiens) (UniProt P08069); conditions: at 10 µM
[5] = molecular target: T2, Inhibitor of nuclear factor kappa-B kinase subunit alpha (Homo sapiens) (UniProt O15111); conditions: at 1 µM
T2 sequence (whole entry): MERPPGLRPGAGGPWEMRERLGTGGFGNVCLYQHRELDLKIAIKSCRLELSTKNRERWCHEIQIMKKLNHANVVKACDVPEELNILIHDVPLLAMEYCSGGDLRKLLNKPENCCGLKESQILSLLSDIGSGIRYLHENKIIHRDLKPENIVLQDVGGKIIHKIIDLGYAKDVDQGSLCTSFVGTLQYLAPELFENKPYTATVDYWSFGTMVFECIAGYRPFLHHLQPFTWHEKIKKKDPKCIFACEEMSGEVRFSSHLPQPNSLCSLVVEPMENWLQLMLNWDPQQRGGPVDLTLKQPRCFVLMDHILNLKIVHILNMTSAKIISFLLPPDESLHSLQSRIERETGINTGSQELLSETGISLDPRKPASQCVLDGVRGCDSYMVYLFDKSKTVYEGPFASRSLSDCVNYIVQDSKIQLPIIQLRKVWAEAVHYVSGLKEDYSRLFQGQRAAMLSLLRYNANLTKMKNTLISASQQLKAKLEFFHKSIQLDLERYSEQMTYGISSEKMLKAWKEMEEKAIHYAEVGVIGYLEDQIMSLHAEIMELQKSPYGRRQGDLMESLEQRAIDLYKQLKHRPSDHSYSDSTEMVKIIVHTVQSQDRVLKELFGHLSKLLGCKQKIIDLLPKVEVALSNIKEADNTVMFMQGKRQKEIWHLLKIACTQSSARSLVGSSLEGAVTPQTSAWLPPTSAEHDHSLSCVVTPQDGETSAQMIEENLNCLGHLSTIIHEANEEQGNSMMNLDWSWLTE

[6] = molecular target: T2, Inhibitor of nuclear factor kappa-B kinase subunit alpha (Homo sapiens); conditions: at 10 µM
[7] = molecular target: T3, Inhibitor of nuclear factor kappa-B kinase subunit beta (Homo sapiens) (UniProt O14920); conditions: at 1 µM
T3 sequence (whole entry): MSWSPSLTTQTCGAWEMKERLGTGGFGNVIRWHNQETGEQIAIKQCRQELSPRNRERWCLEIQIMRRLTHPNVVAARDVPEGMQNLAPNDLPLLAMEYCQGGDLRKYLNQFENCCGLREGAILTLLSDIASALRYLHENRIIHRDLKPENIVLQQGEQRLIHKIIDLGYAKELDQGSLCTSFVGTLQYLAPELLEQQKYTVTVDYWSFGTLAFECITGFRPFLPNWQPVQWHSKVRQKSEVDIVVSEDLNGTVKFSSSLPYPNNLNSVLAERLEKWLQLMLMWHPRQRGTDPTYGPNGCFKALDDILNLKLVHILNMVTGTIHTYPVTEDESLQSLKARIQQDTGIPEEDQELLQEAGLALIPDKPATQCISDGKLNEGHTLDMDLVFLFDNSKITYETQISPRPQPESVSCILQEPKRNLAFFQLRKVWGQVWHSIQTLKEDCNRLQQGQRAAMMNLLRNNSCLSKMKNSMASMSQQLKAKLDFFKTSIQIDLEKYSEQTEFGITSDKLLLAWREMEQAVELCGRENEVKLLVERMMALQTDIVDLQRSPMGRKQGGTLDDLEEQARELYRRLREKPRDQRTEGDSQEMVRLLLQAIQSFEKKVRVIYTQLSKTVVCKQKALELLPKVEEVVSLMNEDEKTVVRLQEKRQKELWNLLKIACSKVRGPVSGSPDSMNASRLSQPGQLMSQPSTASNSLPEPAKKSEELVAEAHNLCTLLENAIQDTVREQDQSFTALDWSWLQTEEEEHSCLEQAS

[8] = molecular target: T3, Inhibitor of nuclear factor kappa-B kinase subunit beta (Homo sapiens); conditions: at 10 µM
[9] = molecular target: Insulin receptor (Homo sapiens) (UniProt P06213); conditions: at 1 µM
Sequence of Insulin receptor (Homo sapiens) (P06213 28-758 limits assumed): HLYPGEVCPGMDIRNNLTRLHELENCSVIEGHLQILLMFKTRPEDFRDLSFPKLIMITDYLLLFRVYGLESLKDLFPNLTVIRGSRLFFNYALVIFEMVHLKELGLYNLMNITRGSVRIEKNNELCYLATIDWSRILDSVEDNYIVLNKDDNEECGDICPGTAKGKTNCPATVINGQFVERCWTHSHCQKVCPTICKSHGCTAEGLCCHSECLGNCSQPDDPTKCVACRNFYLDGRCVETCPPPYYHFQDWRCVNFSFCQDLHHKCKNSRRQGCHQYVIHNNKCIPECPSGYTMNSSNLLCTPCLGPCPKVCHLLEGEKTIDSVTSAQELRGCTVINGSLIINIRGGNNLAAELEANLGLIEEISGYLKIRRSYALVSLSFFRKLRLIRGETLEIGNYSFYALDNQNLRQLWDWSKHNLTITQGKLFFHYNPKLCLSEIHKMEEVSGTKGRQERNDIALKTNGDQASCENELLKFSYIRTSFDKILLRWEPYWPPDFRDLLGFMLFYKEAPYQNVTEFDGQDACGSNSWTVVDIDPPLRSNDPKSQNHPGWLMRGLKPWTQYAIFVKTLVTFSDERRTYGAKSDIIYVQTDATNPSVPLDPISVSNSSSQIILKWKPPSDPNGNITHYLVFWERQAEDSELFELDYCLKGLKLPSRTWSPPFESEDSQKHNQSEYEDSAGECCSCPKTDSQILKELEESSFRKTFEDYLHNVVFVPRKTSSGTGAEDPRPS
Sequence of Insulin receptor (Homo sapiens) (P06213 763-1382 limits assumed): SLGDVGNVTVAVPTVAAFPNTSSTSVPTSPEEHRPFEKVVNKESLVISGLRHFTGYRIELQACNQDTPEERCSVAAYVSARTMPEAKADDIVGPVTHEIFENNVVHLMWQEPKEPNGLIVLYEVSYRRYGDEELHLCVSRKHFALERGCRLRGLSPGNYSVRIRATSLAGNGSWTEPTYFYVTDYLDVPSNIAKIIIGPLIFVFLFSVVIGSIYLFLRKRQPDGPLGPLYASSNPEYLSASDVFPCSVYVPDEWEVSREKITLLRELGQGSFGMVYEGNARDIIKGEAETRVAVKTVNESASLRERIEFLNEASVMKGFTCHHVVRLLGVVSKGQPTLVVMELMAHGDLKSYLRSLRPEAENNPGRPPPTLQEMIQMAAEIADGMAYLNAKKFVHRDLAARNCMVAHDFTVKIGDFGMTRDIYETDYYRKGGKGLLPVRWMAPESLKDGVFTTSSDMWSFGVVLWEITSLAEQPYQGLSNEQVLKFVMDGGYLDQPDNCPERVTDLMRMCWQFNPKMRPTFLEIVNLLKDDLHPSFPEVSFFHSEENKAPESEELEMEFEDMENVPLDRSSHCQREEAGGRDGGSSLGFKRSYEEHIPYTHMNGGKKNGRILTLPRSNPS

O=C1Nc2ccccc2/C1=C1/Nc2ccccc2/C1=N\OCCC(O)CO (centres undefined)
residual activity [1]: 77%
residual activity [2]: 64%
residual activity [3]: 10%
residual activity [4]: 10%
residual activity [5]: 82%
residual activity [6]: 46%
residual activity [7]: 104%
residual activity [8]: 66%
residual activity [9]: 17%

Reference: ChEMBL document CHEMBL2218924, “A broad activity screen in support of a chemogenomic map for kinase signalling research and drug discovery” (Biochem J, 2013)
